Data as given in PubChem BioAssay (NCATS).
Inconclusive results are not listed. Active and inactive are the calls of the source. Calls follow the shape of the dose curve; as a rule, active = well fitted curve in the direction sought with a large enough effect; inconclusive = small, poorly fitted or top-dose-only effect, or another doubt; inactive = no such curve, though single readings can be large; an effect the other way counts as inactive or inconclusive.

Experiments:
[1] = molecular target: Rap guanine nucleotide exchange factor 3 (Homo sapiens) (UniProt O95398); test: Confirmatory qHTS for antagonist of cAMP-regulated guanine nucleotide exchange factor 3 (EPAC1) (AID 1645880); conditions: EPAC1 Rap1B-BODIPY-GDP exchange, fluorescence; series mostly up to 115 µM; also: nearly all actives have a fitted effect of over 55% in size; also: potency is read from the fitted curve at half-maximal effect
Sequence of Rap guanine nucleotide exchange factor 3 (Homo sapiens) (O95398 whole entry, looked up): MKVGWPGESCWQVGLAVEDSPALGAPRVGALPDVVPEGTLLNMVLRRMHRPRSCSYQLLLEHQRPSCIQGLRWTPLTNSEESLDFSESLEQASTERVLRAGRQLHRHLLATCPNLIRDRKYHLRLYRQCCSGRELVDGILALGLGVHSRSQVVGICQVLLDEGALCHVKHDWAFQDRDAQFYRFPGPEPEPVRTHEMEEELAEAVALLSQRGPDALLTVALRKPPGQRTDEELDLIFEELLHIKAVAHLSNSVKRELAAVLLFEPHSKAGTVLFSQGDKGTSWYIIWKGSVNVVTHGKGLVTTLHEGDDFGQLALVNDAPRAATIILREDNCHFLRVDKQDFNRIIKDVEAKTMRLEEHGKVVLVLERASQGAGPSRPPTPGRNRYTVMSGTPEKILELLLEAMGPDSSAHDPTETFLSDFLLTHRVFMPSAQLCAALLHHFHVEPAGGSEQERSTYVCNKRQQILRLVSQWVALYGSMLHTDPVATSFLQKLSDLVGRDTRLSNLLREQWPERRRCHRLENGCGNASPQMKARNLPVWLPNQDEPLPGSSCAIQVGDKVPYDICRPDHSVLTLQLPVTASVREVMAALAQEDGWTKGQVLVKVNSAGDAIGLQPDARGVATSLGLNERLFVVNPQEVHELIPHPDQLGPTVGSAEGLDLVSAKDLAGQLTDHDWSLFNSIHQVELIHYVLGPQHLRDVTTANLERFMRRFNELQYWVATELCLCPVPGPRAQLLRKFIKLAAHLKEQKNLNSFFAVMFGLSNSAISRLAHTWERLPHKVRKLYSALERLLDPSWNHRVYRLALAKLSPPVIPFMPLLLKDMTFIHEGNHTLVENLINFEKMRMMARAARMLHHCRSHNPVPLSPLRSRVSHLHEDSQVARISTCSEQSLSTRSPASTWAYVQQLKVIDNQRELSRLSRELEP
Outline: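 Nucleotide exchange uses 100 nM EPAC1, 250 nM RAP1B-BODIPY-GDP and 50 uM GDP, with compounds in a concentration-titration series. After 5 min at room temperature, fluorescence (480 nm ex/540 nm em) is read every 5 min for 30 min. Data are normalized to control ATA and DMSO.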

[2] = molecular target: Rap guanine nucleotide exchange factor 3 (Homo sapiens) (UniProt O95398); test: Confirmatory qHTS for agonist of cAMP-regulated guanine nucleotide exchange factor 3 (EPAC1) (AID 1645881); conditions: EPAC1 Rap1B BODIPY-GDP exchange fluorescence; series mostly up to 154 µM; also: nearly all actives have a fitted effect of over 75% in size; also: potency is read from the fitted curve at half-maximal effect;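 as to activation: EPAC1 catalysed release of BODIPY-GDP from Rap1B seen as fluorescence loss; 100% = effect of cAMP agonist control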
[3] = molecular target: Rap guanine nucleotide exchange factor 4 (Homo sapiens) (UniProt Q8WZA2); test: Confirmatory qHTS for agonist of cAMP-regulated guanine nucleotide exchange factor 4 (EPAC2) (AID 1645884); conditions: EPAC2 GEF activity, Rap1B-BODIPY-GDP fluorescence; series mostly up to 154 µM;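 also: nucleotide exchange releases bodipy-GDP from Rap1 and this lowers its fluorescence; nearly all actives have a fitted effect of over 65% in size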; also: potency is read from the fitted curve at half-maximal effect; as to activation: % is scaled to controls: 0 for no effect and ±100 for the full control effect
Sequence of Rap guanine nucleotide exchange factor 4 (Homo sapiens) (Q8WZA2 whole entry, looked up): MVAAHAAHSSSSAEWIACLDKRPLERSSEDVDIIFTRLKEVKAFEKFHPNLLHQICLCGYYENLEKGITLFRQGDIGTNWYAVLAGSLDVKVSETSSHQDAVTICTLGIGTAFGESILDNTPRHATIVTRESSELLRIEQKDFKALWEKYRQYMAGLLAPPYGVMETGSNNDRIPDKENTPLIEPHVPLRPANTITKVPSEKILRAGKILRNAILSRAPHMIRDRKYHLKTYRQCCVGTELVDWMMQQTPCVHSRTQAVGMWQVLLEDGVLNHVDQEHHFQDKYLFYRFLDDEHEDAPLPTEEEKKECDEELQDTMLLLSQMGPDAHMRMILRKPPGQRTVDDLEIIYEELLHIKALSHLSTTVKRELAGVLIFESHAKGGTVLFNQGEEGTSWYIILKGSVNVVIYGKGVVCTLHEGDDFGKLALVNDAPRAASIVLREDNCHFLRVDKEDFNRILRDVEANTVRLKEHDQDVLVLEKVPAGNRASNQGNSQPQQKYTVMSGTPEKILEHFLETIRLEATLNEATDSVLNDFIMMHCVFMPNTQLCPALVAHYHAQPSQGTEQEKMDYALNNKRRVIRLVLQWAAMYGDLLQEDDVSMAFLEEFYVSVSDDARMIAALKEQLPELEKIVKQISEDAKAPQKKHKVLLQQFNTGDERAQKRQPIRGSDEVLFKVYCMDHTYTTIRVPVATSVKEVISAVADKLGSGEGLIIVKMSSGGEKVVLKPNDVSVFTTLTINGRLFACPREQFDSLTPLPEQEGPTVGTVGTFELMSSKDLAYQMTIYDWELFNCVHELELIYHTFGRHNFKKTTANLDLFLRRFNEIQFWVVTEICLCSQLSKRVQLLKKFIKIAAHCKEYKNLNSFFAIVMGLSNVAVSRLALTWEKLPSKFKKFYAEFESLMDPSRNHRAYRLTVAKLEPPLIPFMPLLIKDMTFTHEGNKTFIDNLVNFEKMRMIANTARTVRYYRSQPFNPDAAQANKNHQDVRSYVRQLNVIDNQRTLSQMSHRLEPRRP

[4] = molecular target: Rap guanine nucleotide exchange factor 4 (Homo sapiens) (UniProt Q8WZA2); test: Confirmatory qHTS for antagonist of cAMP-regulated guanine nucleotide exchange factor 4 (EPAC2) (AID 1645885); conditions: EPAC2 Rap1B-BODIPY-GDP exchange fluorescence, biochemical; series mostly up to 12.7 µM; also: nearly all actives have a fitted effect of over 25% in size; also: potency is read from the fitted curve at half-maximal effect; as to activity change, negative = inhibition: % is scaled to controls: 0 for no effect and ±100 for the full control effect
[5] = molecular target: Rap guanine nucleotide exchange factor 3 (Homo sapiens) (UniProt O95398); test: Counterscreen qHTS for antagonist of cAMP-regulated guanine nucleotide exchange factor 3 (EPAC1) (AID 1645888); conditions: Rap1B-BODIPY-GDP nucleotide exchange, fluorescence; series mostly up to 154 µM;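 also: fluorescence loss as bound BODIPY-GDP is released from Rap1B; % of control where 0% means no effect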
Outline: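 Rap1B-BODIPY-GDP 250 nM + GDP 50 uM; cpds 7-pt, final 9.74 nM–152 uM (activator mode) or from 7.32 nM upwards (inhibitor mode); RT; FI 480/540 nm at 5 and 30 min, then ± cAMP, reread.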

Cc1cc(NC(=O)CSc2sc3c(O)cc(=O)[nH]c3c2C#N)ccc1Br
inactive: Potency [2] | Potency [3] | Potency [4] | Potency [5]
active: Potency [1] 42.6 µM

O=C(O)c1ccc(NC2=C/C(=N/S(=O)(=O)c3cccs3)c3ccccc3C2=O)cc1
inactive: Potency [2] | Potency [3] | Potency [4] | Potency [5]
active: Potency [1] 60.1 µM

Cc1nc(N(C)Cc2ccccc2)c2c(C)c(C)sc2n1
inactive: Potency [1] | Potency [2] | activation [3] 3.14% [at 17.1 µM, percent relative to cAMP agonist control] | Potency [4] | activity change, negative = inhibition [5] -24.2% [at 30.8 µM]

O=C(COc1ccccc1Cl)Nc1cccc(S(=O)(=O)NC2=NCCCCC2)c1
inactive: Potency [1] | Potency [2] | Potency [3] | Potency [4] | Potency [5]

CCOc1ccc(/C(C)=N/NC(=O)C(OC)c2ccccc2)cc1 (stereo not given)
inactive: Potency [1] | Potency [2] | Potency [3] | Potency [4] | Potency [5]

CC1(C(=O)Nc2ccc(Cl)cc2)Cc2c(-c3cccc(C(N)=O)c3)ccnc2O1 (stereo not given)
inactive: Potency [1] | Potency [2] | activation [3] 9.22% [at 17.1 µM, percent relative to cAMP agonist control] | Potency [4] | activity change, negative = inhibition [5] 3.15% [at 30.8 µM]

CC(=O)Nc1ccc(NC(=O)CCC(=O)OCC(=O)c2ccc(C)c([N+](=O)[O-])c2)cc1
inactive: Potency [1] | Potency [2] | Potency [3] | Potency [4] | Potency [5]

COc1ccc(-n2c(SCC(=O)Nc3nccs3)nc3c(c2=O)SC(C)C3)cc1 (stereo not given)
inactive: Potency [1] | Potency [2] | Potency [3] | Potency [4] | Potency [5]

CC(=O)C1=C(C)OC2(O)c3ccccc3C(=O)C12O (stereo not given)
inactive: Potency [1] | Potency [2] | activation [3] 4.3% [at 17.1 µM, percent relative to cAMP agonist control] | Potency [4] | activity change, negative = inhibition [5] -10.4% [at 30.8 µM]

CCn1c(=O)c2sccc2n2c(CCCC(=O)N3CCN(c4cc(C)ccc4C)CC3)nnc12
inactive: Potency [1] | Potency [2] | Potency [3] | Potency [4] | Potency [5]

NC(=O)c1cc2ccc(O)cc2oc1=NCc1ccccc1
active: Potency [2] 112 µM | Potency [3] 112 µM
inactive: Potency [1] | Potency [4] | Potency [5]

CC1CN(C(=O)CCC(=O)NCc2ccccc2)c2ccccc2S1 (stereo not given)
inactive: Potency [1] | Potency [2] | Potency [3] | Potency [4] | Potency [5]

COc1cc(S(=O)(=O)Nc2ccc(C)cc2)ccc1N=Cc1c(C)c(C#N)c(=O)n(C)c1O
inactive: Potency [1] | Potency [2] | Potency [3] | Potency [4] | Potency [5]

COc1ccc(N/C=C2\CCc3ccccc3C2=O)cc1
inactive: Potency [1] | Potency [4] | Potency [5]
active: Potency [2] 89.1 µM | Potency [3] 100 µM

COc1cccc(Cn2c(=O)cc(C)c3c(C)nn(C)c32)c1
inactive: Potency [1] | Potency [2] | Potency [3] | Potency [4] | Potency [5]

O=C1NN(c2ccccc2)C(=O)/C1=C\c1coc2ccc(O)cc2c1=O
inactive: Potency [2] | Potency [3] | Potency [4] | Potency [5]
active: Potency [1] 21.3 µM

Cc1ccccc1OCCn1cnc2c(N)ncnc21
inactive: Potency [1] | Potency [2] | Potency [3] | Potency [4] | Potency [5]

Cc1nc(Cl)sc1C(=O)NC(C)c1ccc(Cl)cc1 (stereo not given)
inactive: Potency [1] | Potency [2] | Potency [3] | Potency [4] | Potency [5]

Cc1ccc2nc3sc(C(=O)NCc4ccco4)c(N)c3cc2c1
inactive: Potency [1] | Potency [2] | activation [3] 2.22% [at 17.1 µM, percent relative to cAMP agonist control] | Potency [4] | activity change, negative = inhibition [5] 3.21% [at 30.8 µM]

O=C(Cn1cc(SCc2ccc(Cl)cc2)c2ccccc21)N1CCCC1
inactive: Potency [1] | Potency [2] | Potency [3] | Potency [4] | Potency [5]

CC(SC1=NCCN1S(=O)(=O)c1ccc(F)cc1)c1ccccc1 (stereo not given)
inactive: Potency [1] | Potency [2] | Potency [3] | Potency [5]
active: Potency [4] 12 µM

O=C(/C=C/c1ccco1)Nc1cccc(C(=O)Nc2ccccc2C(=O)O)c1
active: Potency [1] 3.98 µM
inactive: Potency [2] | activation [3] 3.49% [at 17.1 µM, percent relative to cAMP agonist control] | Potency [4] | activity change, negative = inhibition [5] 19% [at 30.8 µM]
